Test results published in PubChem BioAssay (NCI).
Compounds without any hit were thinned out: in the full panel of roughly 83,000, 20% have a hit.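 Single-dose data. Exposure time 48 hours. Values below 10 considered active.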 Active and inactive are the calls of the source.

Assays:
Experiment in all cases: NCI-60 one-dose screen, 48 h (100 = growth as untreated, 0 = no growth, -100 = all killed)
Details in all cases: 10 µM unless noted
NCI-H23 lung = tested on: NCI-H23 lung
NCI-H226 lung = tested on: NCI-H226 lung
NCI-H322M lung = tested on: NCI-H322M lung
HOP-62 NSCLC = tested on: HOP-62 NSCLC
NCI-H460 lung = tested on: NCI-H460 lung
NCI-H522 lung = tested on: NCI-H522 lung
A549/ATCC NSCLC = tested on: A549/ATCC NSCLC
786-0 renal = tested on: 786-0 renal
COLO 205 colon = tested on: COLO 205 colon
DU-145 prostate = tested on: DU-145 prostate
K-562 leukemia = tested on: K-562 leukemia
MALME-3M melanoma = tested on: MALME-3M melanoma
MDA-MB-231 breast = tested on: MDA-MB-231 breast
RXF 393 renal = tested on: RXF 393 renal
SF-268 CNS = tested on: SF-268 CNS
SF-295 CNS = tested on: SF-295 CNS
SF-539 CNS = tested on: SF-539 CNS
UACC-257 melanoma = tested on: UACC-257 melanoma
M14 melanoma = tested on: M14 melanoma

Measured: growth

C[Si](C)(C)C(c1ccccc1)c1ccccc1
inactive: NCI-H23 lung 99.5% | NCI-H226 lung 113% | NCI-H322M lung 105% | HOP-62 NSCLC 105% | NCI-H460 lung 106% | NCI-H522 lung 98.2% | A549/ATCC NSCLC 91.1% | 786-0 renal 110% | COLO 205 colon 105% | DU-145 prostate 102% | K-562 leukemia 86.7% | MALME-3M melanoma 90.2% | MDA-MB-231 breast 123% | RXF 393 renal 126% | SF-268 CNS 104% | SF-295 CNS 109% | SF-539 CNS 111% | UACC-257 melanoma 109% | M14 melanoma 108%

CCN(CC)CCNC(=O)n1cc(-c2ccncc2)c(-c2cc(Cl)cc(OC)c2)n1
inactive: NCI-H23 lung 80.1% | NCI-H226 lung 38.7% | NCI-H322M lung 114% | HOP-62 NSCLC 35.9% | NCI-H460 lung 97.9% | NCI-H522 lung 92.3% | A549/ATCC NSCLC 49.5% | 786-0 renal 71.5% | COLO 205 colon 46.2% | DU-145 prostate 81.3% | K-562 leukemia 66.7% | MALME-3M melanoma 111% | MDA-MB-231 breast 82.8% | RXF 393 renal 61.8% | SF-268 CNS 73.9% | SF-295 CNS 80.3% | SF-539 CNS 44% | UACC-257 melanoma 89.4% | M14 melanoma 108%

CN(C)c1nc(-c2cccs2)n2nc(-c3ccco3)cc2n1
inactive: NCI-H23 lung 87.2% | NCI-H226 lung 90.2% | NCI-H322M lung 106% | HOP-62 NSCLC 106% | NCI-H460 lung 98.4% | NCI-H522 lung 96.2% | A549/ATCC NSCLC 101% | 786-0 renal 96.1% | COLO 205 colon 126% | DU-145 prostate 116% | K-562 leukemia 106% | MALME-3M melanoma 121% | MDA-MB-231 breast 82.6% | RXF 393 renal 83.7% | SF-268 CNS 104% | SF-295 CNS 106% | SF-539 CNS 93.6% | UACC-257 melanoma 113% | M14 melanoma 98%

C/C(=N\NC(=O)CSc1nc2ccccc2c(=O)n1CCc1ccc(S(N)(=O)=O)cc1)c1ccc(Br)cc1
inactive: NCI-H23 lung 60.4% | NCI-H226 lung 95.2% | NCI-H322M lung 97.2% | HOP-62 NSCLC 77.4% | NCI-H460 lung 30.8% | NCI-H522 lung 62.5% | A549/ATCC NSCLC 47.3% | 786-0 renal 49.8% | COLO 205 colon 93.6% | DU-145 prostate 99% | K-562 leukemia 54.3% | MALME-3M melanoma 54.4% | MDA-MB-231 breast 36.9% | RXF 393 renal 99.1% | SF-268 CNS 99.4% | SF-295 CNS 89.9% | SF-539 CNS 83.1% | UACC-257 melanoma 83.3% | M14 melanoma 70.3%

O=C(Nc1ccccc1)c1cc2ccccc2s1
inactive: NCI-H23 lung 74.8% | NCI-H226 lung 88.4% | NCI-H322M lung 75.6% | HOP-62 NSCLC 94.5% | NCI-H460 lung 39.7% | NCI-H522 lung 82.4% | A549/ATCC NSCLC 69.4% | 786-0 renal 92.8% | COLO 205 colon 95.1% | DU-145 prostate 103% | K-562 leukemia 87.1% | MALME-3M melanoma 108% | MDA-MB-231 breast 78.2% | RXF 393 renal 110% | SF-268 CNS 95.6% | SF-295 CNS 96.8% | SF-539 CNS 110% | UACC-257 melanoma 95.1% | M14 melanoma 75.5%

CCN(CC)CC(=O)Nc1c(C)cc(C(=O)NN)cc1C
inactive: NCI-H23 lung 94.8% | NCI-H226 lung 99.7% | NCI-H322M lung 89.1% | HOP-62 NSCLC 88.5% | NCI-H460 lung 105% | NCI-H522 lung 105% | A549/ATCC NSCLC 106% | 786-0 renal 106% | COLO 205 colon 95.4% | DU-145 prostate 96.8% | K-562 leukemia 94.9% | MALME-3M melanoma 73.9% | MDA-MB-231 breast 103% | RXF 393 renal 110% | SF-268 CNS 93.9% | SF-295 CNS 105% | SF-539 CNS 100% | UACC-257 melanoma 100% | M14 melanoma 96.2%

NC(=S)N1N=C(c2ccc(Cl)cc2)CC1c1cc2ccccc2[nH]c1=O (centres undefined)
inactive: NCI-H23 lung 105% | NCI-H226 lung 113% | NCI-H322M lung 97.2% | HOP-62 NSCLC 102% | NCI-H460 lung 108% | NCI-H522 lung 84.2% | A549/ATCC NSCLC 110% | 786-0 renal 98% | COLO 205 colon 115% | DU-145 prostate 118% | K-562 leukemia 112% | MALME-3M melanoma 93.8% | MDA-MB-231 breast 109% | RXF 393 renal 123% | SF-268 CNS 112% | SF-295 CNS 108% | SF-539 CNS 106% | UACC-257 melanoma 111% | M14 melanoma 111%

C=C1C(=O)O[C@H]2[C@H]1CC/C(COC(=O)NCc1c[nH]c3ccc(OC)cc13)=C\CC[C@@]1(C)O[C@@H]21
active: NCI-H522 lung -72.8% | 786-0 renal -59.2% | COLO 205 colon -69.2% | DU-145 prostate -10.4% | K-562 leukemia 3.23% | MALME-3M melanoma -31% | MDA-MB-231 breast -6.78% | RXF 393 renal -93.3% | SF-539 CNS -23.3% | UACC-257 melanoma -16.3% | M14 melanoma -48%
inactive: NCI-H23 lung 51.6% | NCI-H226 lung 27.9% | NCI-H322M lung 84.9% | HOP-62 NSCLC 49.2% | NCI-H460 lung 33.7% | A549/ATCC NSCLC 29.6% | SF-268 CNS 45.2% | SF-295 CNS 63.5%

CN(C)c1ccc(/C=C\c2cccc[n+]2C)cc1
active: COLO 205 colon -35.6%
inactive: NCI-H23 lung 46.6% | NCI-H226 lung 67.7% | NCI-H322M lung 102% | HOP-62 NSCLC 48% | NCI-H460 lung 69.5% | NCI-H522 lung 30.5% | A549/ATCC NSCLC 20.8% | 786-0 renal 69.3% | DU-145 prostate 70.1% | K-562 leukemia 21% | MALME-3M melanoma 57.4% | MDA-MB-231 breast 73.4% | RXF 393 renal 86.6% | SF-268 CNS 26.7% | SF-295 CNS 19% | SF-539 CNS 58.9% | UACC-257 melanoma 31.7% | M14 melanoma 69.6%

O=C(c1ccccc1)c1cccc(C(Br)Br)c1
inactive: NCI-H23 lung 92.8% | NCI-H226 lung 101% | NCI-H322M lung 95.1% | HOP-62 NSCLC 86.7% | NCI-H460 lung 66.4% | NCI-H522 lung 66% | A549/ATCC NSCLC 86.9% | 786-0 renal 100% | COLO 205 colon 96.6% | DU-145 prostate 93.7% | K-562 leukemia 46.4% | MALME-3M melanoma 88.9% | MDA-MB-231 breast 103% | RXF 393 renal 95.7% | SF-268 CNS 95.5% | SF-295 CNS 76.2% | SF-539 CNS 95.2% | UACC-257 melanoma 105% | M14 melanoma 72.1%

O=S(=O)(Cc1ccc(Cl)cc1Cl)c1ccc(Cl)cc1
inactive: NCI-H23 lung 50.2% | NCI-H226 lung 69.3% | NCI-H322M lung 50.3% | HOP-62 NSCLC 36.5% | NCI-H460 lung 18.4% | A549/ATCC NSCLC 30.7% | 786-0 renal 30.2% | DU-145 prostate 41% | K-562 leukemia 10.5% | MALME-3M melanoma 58% | MDA-MB-231 breast 49.8% | SF-268 CNS 67.8% | SF-539 CNS 12.7% | UACC-257 melanoma 77.4%
active: NCI-H522 lung -5.62% | COLO 205 colon 8.87% | RXF 393 renal -15.6% | SF-295 CNS 2.18% | M14 melanoma 9.79%
